{
  "source": "PubChem BioAssay AID2314",
  "about": "(National Center for Advancing Translational Sciences (NCATS), 2010)",
  "note": "Hit rate of the full screen: of about 300,000 compounds, about 37,000 (12%) were called active. The sample holds actives, similar compounds and a random draw of the others, so the mix is not that of the screen. A number with no mark means an inactive call. Rule as the data show it: active = max response mostly above about 13% (no sharp cut-off); inactive = mostly below about 14%.",
  "data": [
    {"assay": "Cycloheximide Counterscreen for Small Molecule Inhibitors of Shiga Toxin; also: read at 38.3 µM for the half of the compounds with a filed dose; 0% is about no effect", "settings": "cell reporter, cycloheximide protein synthesis inhibition counterscreen; stronger effect = higher value", "values": [
      {"smiles": "NC(=O)c1oc2ccccc2c1NC(=O)CS(=O)(=O)c1ccccc1", "max response": "14.9%"},
      {"smiles": "Cn1nc(C(F)(F)F)c(C(=O)Nc2cccc(C(F)(F)F)c2)c1SCc1ccc(Cl)cc1", "max response": "-3.55%"},
      {"smiles": "CC1(C)C2CC=C(/C=N/NC(=O)c3ccc(Cl)cc3)C1C2", "note": "(stereo not given)", "max response": "10.5%"},
      {"smiles": "CCOc1ccc(S(=O)(=O)N2CCN=C2Cc2ccccc2)cc1C", "max response": "-7.25%"},
      {"smiles": "Cc1ccc(C2NC(C(=O)O)CS2)cc1", "note": "(stereo not given)", "max response": "1.34%"},
      {"smiles": "Cc1ccc(NC(=O)C(C)c2cccc(C(=O)c3ccccc3)c2)cc1", "note": "(stereo not given)", "max response": "26.6% (active)"},
      {"smiles": "O=C1N/C(=C/c2cccs2)C(=O)N1Cc1ccc(F)cc1", "max response": "-5.73%"},
      {"smiles": "O=C1CCCc2nn(-c3ccccc3)nc21", "max response": "31.9% (active)"},
      {"smiles": "CC1(C)N=C(c2ccccn2)C(C)(C)N1O", "max response": "-7.15%"},
      {"smiles": "Clc1ccc(Nc2nc(-c3cccs3)cs2)nc1", "max response": "37.5% (active)"},
      {"smiles": "COC(=O)CSc1nnc(NC(=O)CCc2ccccc2)s1", "max response": "14%"},
      {"smiles": "Cc1ccc(C(=O)Nc2ccc(NC(=O)c3cccs3)cc2)c(C)c1", "max response": "3.31%"},
      {"smiles": "CCOC(=O)C1(CCOC)CCN(Cc2ccc(C(=O)OC)cc2)CC1", "max response": "19.1% (active)"},
      {"smiles": "COc1cc(C(C(=O)NC2CCCC2)N(Cc2ccccc2)C(=O)c2snc(C(N)=O)c2N)ccc1O", "note": "(stereo not given)", "max response": "-3.72%"},
      {"smiles": "COc1cc(NC(=O)CCNC(=O)Cn2ccc3ccccc3c2=O)cc(OC)c1OC", "max response": "-5.95%"},
      {"smiles": "COc1ccc(C(=O)OCC(=O)NCCCc2ccccc2)cc1OC", "max response": "0.591%"},
      {"smiles": "COc1ccc(C(=O)NC(=S)N2CCCCC2c2cccnc2)cc1OC", "note": "(stereo not given)", "max response": "1.6%"},
      {"smiles": "O=C1CC(c2cccc(Cl)c2)CC(O)=C1C=Nc1ccccc1", "note": "(stereo not given)", "max response": "-1.34%"},
      {"smiles": "CC(=NCc1ccco1)c1c(C(F)(F)F)[nH]n(-c2nc3ccccc3s2)c1=O", "max response": "48.5% (active)"},
      {"smiles": "O=C(CCS(=O)(=O)c1cccc2nsnc12)N1CCN(c2ccccc2F)CC1", "max response": "6.58%"},
      {"smiles": "COc1ccc2c(c1)C(NS(=O)(=O)OCC(Cl)(Cl)Cl)CCC2", "note": "(stereo not given)", "max response": "0.921%"},
      {"smiles": "COC(=O)c1ccc(COc2ccc(C#N)cc2)o1", "max response": "0.875%"},
      {"smiles": "Cc1ccc(C)c(Cn2cnc3c(oc4ccccc43)c2=O)c1", "max response": "20.1% (active)"},
      {"smiles": "COc1ccc(/C=C2/C(=O)N(c3ccccc3)N=C2C)c(OC)c1", "max response": "-1.9%"},
      {"smiles": "O=C(Nc1ccc2c(c1)OCCO2)c1ccoc1", "max response": "35.3% (active)"},
      {"smiles": "O=C(NCCN1CCOCC1)c1ccc2c(c1)N(Cc1ccc(Cl)cc1)CCS2", "max response": "-1.99%"},
      {"smiles": "COC(=O)/C(NC(C)=O)=C(\\C)c1ccc(Cl)cc1", "max response": "1.02%"},
      {"smiles": "COc1ccc(/C=C/CN2CCCC(C(=O)c3cc(F)ccc3F)C2)cc1", "note": "(stereo not given)", "max response": "4.59%"},
      {"smiles": "CCCn1nc(NS(=O)(=O)c2ccc(F)cc2)c2cc3ccccc3nc21", "max response": "-11.4%"},
      {"smiles": "O=C(COC(=O)Cn1cnc2ccccc2c1=O)NCC12CC3CC(CC(C3)C1)C2", "max response": "-1.91%"},
      {"smiles": "C=CCc1cc(S(=O)(=O)c2ccc(O)c(CC=C)c2)ccc1O", "max response": "-2.33%"},
      {"smiles": "CCCCC(CC)C(=O)Nc1ccc(Cl)cn1", "note": "(stereo not given)", "max response": "-1.66%"},
      {"smiles": "Cn1c2ccccc2c(=O)c2c(=O)n(Cc3ccco3)c(COc3ccccc3)nc21", "max response": "-1.78%"},
      {"smiles": "CCn1c(SCC(=O)NC2CC2)nnc1-c1ccccc1OC", "max response": "-2.41%"},
      {"smiles": "COCCCNC(=O)C1CC(=O)N(CCc2ccc(F)cc2)C1", "note": "(stereo not given)", "max response": "-0.645%"},
      {"smiles": "Cc1cc(NC(=O)CCC(=O)N(CC(=O)NC2CCCC2)c2ccc(F)cc2)no1", "max response": "-7.13%"},
      {"smiles": "O=c1c(-c2ccccc2Cl)c[nH]n1-c1ccccc1", "max response": "8.14%"},
      {"smiles": "CS(=O)(=O)c1ccc(-c2nnn(CC(=O)Nc3ccc4c(c3)OCCO4)n2)cc1", "max response": "15.4% (active)"},
      {"smiles": "NC(=O)CCN1CCN(S(=O)(=O)/C=C/c2ccccc2)CC1", "max response": "-9.41%"},
      {"smiles": "Nc1ccc2nn(-c3ccc(Cl)cc3)nc2c1", "max response": "39.4% (active)"},
      {"smiles": "CCN(CCCNC(=O)c1ccc2c(c1)NC(=O)CN2C)c1cccc(C)c1", "max response": "-2.58%"},
      {"smiles": "CC1CCCCN1C(=O)Cn1c(=O)oc2cc(S(=O)(=O)N3CCCCC3)ccc21", "note": "(stereo not given)", "max response": "-1.34%"},
      {"smiles": "CN1C(=O)/C(=C\\c2cc(Br)cs2)c2ccccc21", "max response": "46.4% (active)"},
      {"smiles": "NC(=O)CCC(NS(=O)(=O)c1ccc(Cl)cc1)C(=O)NCc1ccccc1Cl", "note": "(stereo not given)", "max response": "-1.61%"},
      {"smiles": "CC(=O)Nc1ccc(S(=O)(=O)N2N=NC3C2C2CC4C3(CN(C(=O)OC(C)(C)C)S4(=O)=O)O2)cc1", "note": "(stereo not given)", "max response": "3.73%"},
      {"smiles": "CCn1nccc1C(=O)Nc1ccc(S(=O)(=O)NC23CC4CC(CC(C4)C2)C3)cc1", "max response": "9.31%"},
      {"smiles": "FC(F)Oc1ccccc1C1CC(c2ccc(Br)s2)Nc2ncnn21", "note": "(stereo not given)", "max response": "-4.82%"},
      {"smiles": "Cc1cc(NC(=O)CSc2nc3ccccc3n2CC(C)C)no1", "max response": "16.2%"},
      {"smiles": "CCn1nnnc1SCC(=O)Nc1ccc(N(C)C)cc1", "max response": "25.2% (active)"},
      {"smiles": "COc1ccc(N2CCN(C(=O)c3cn(C)c4ccc(S(=O)(=O)N5CCOCC5)cc4c3=O)CC2)cc1", "max response": "0.725%"},
      {"smiles": "COc1cccc(CNS(=O)(=O)c2ccc3c(c2)CC(C)N3C(=O)C2CCC2)c1", "note": "(stereo not given)", "max response": "8.91%"},
      {"smiles": "COc1ccc(-c2nn(-c3ccccc3)cc2/C=C\\C(=O)N2CCOCC2)cc1[N+](=O)[O-]", "max response": "-1.53%"},
      {"smiles": "Cc1cc(/C=N/NC(=O)c2cccnc2)c(C)n1CC(C)C", "max response": "42.1% (active)"},
      {"smiles": "CCn1ccnc1CN(C)C(=O)c1ccc2nc(Cc3ccc(OC)cc3)oc2c1", "max response": "-0.601%"},
      {"smiles": "CCOc1ccc(S(=O)(=O)NCCSc2ccccc2)cc1", "max response": "-2.61%"},
      {"smiles": "Cc1cc(Cl)c(S(=O)(=O)N(C)C)cc1OCC(N)=O", "max response": "4.25%"},
      {"smiles": "O=c1c(-c2ccccc2)coc2cc(O)ccc12", "max response": "51.6% (active)"},
      {"smiles": "COc1ccc(/C=N/NC(=O)Nc2ccc3nsnc3c2)c(OC)c1", "max response": "-1.93%"},
      {"smiles": "Cc1ccc(C)c(NC(=O)C2Cc3ccccc3CN2C(=O)OCc2ccccc2)c1", "note": "(stereo not given)", "max response": "-3.28%"},
      {"smiles": "CCn1cc(C(=O)N2CC=C(c3ccccc3)CC2)c(=O)c2ccc(C)nc21", "max response": "7.37%"},
      {"smiles": "Nc1c(C(=O)NCc2ccccc2)sc2nc3c(cc12)C(=O)CCC3", "max response": "8.86%"},
      {"smiles": "Cc1nc(Nc2ccccc2F)c2nnn(Cc3ccccc3Cl)c2n1", "max response": "-1.8%"},
      {"smiles": "S=C(NNC(=S)NC1CC2C=CC1C2)NC1CC2C=CC1C2", "note": "(stereo not given)", "max response": "9.74%"},
      {"smiles": "Cc1cc(C)cc(NC(=O)NC2CCN(CC(=O)Nc3cccc(Cl)c3C)CC2)c1", "max response": "-0.314%"},
      {"smiles": "O=C(N/N=C/C=C/c1ccco1)c1cccs1", "max response": "46% (active)"},
      {"smiles": "COc1ccc(/C=C/C(=O)NC(=S)N2CCCC(C(N)=O)C2)cc1", "note": "(stereo not given)", "max response": "12.7%"},
      {"smiles": "COc1cc(/C=C2\\SC(=O)NC2=O)ccc1OCc1ccc(Cl)nc1", "max response": "-3.18%"},
      {"smiles": "O=C(/C=C/c1cnc2ccccc2n1)NC1CCCCCC1", "max response": "49.7% (active)"},
      {"smiles": "CN(C(=O)COc1ncnc2c1cnn2-c1ccccc1)C1CCCCC1", "max response": "2.25%"},
      {"smiles": "COc1ccc(C(=O)N2CCC(C(=O)Nc3ccc(C)cc3)CC2)cc1", "max response": "4.42%"},
      {"smiles": "CC(=O)c1ccc(NC(=S)NC(=O)CC(C)C)cc1", "max response": "9.98%"},
      {"smiles": "CCOc1ccccc1-c1cc(C(=O)N2CCOCC2)c2ccccc2n1", "max response": "-3.29%"},
      {"smiles": "C[C@@H](NC(=O)OC(C)(C)C)c1nnc(S(=O)(=O)Cc2ccccc2)o1", "max response": "15.5% (active)"},
      {"smiles": "CN(CC(=O)Nc1ccc(F)cc1)CC(=O)Nc1ccc(Cl)c(S(=O)(=O)N2CCOCC2)c1", "max response": "-2.41%"},
      {"smiles": "Nc1ccn(C2CC(O)C(CO)O2)c(=O)n1", "note": "(stereo not given)", "max response": "-1.51%"},
      {"smiles": "CCN(CC)C(=O)CCC(=O)Nc1ccc(C(=O)OC)cc1", "max response": "0.562%"},
      {"smiles": "Cc1cc(OCCN2CCCC2)cc(C(C)C)c1", "max response": "-2.45%"},
      {"smiles": "CCc1cccc(C)c1N1C(=O)CN(Cc2ccccc2)C1=S", "max response": "-2.45%"},
      {"smiles": "Brc1ccc2ncnc(NCc3cccnc3)c2c1", "max response": "8.06%"},
      {"smiles": "CCOC(=O)c1c(-c2ccccc2)oc2ccc(OCC(=O)NN)cc12", "max response": "-3.08%"},
      {"smiles": "O=S(=O)(c1ccc(Cl)s1)N1CCC2(CC1)OCCO2", "max response": "2.18%"},
      {"smiles": "O=C1CC(c2ccccc2)=NN1c1ccc([N+](=O)[O-])cc1", "max response": "17.2% (active)"},
      {"smiles": "CN(c1ccc(C(=O)NCCC2=CCCCC2)cc1)S(C)(=O)=O", "max response": "35.4% (active)"},
      {"smiles": "COCCNC(=O)COc1ccccc1C", "max response": "0.731%"},
      {"smiles": "c1ccc2c(CSCc3nc4ccccc4[nH]3)cccc2c1", "max response": "13.2% (active)"},
      {"smiles": "O=C(NCC(c1cccs1)N1CCOCC1)c1cc(-c2ccccn2)nc2ccccc12", "note": "(stereo not given)", "max response": "-1.88%"},
      {"smiles": "COc1ccc(C(=O)N/N=c2\\oc3ccccc3cc2C(N)=O)cc1", "max response": "45%"},
      {"smiles": "COC(=O)c1cc(NC(=O)C2C3C=CC(C3)C2C(=O)O)cc(C(=O)OC)c1", "note": "(stereo not given)", "max response": "-3.42%"},
      {"smiles": "CC(C)C[C@@H](CO)N1CCN(Cc2ccc(O)cc2)CCC1=O", "max response": "-1.97%"},
      {"smiles": "O=[N+]([O-])c1cccc(Nc2c3ccccc3nc3ccccc23)c1", "max response": "4.55%"},
      {"smiles": "Cc1ccc(CS(=O)(=O)c2ncc(Cl)c(C(=O)Nc3nnc(C)s3)n2)cc1", "max response": "66% (active)"},
      {"smiles": "O=C(COC(=O)/C=C/c1nc2ccccc2s1)Nc1ccccc1Oc1ccccc1", "max response": "-1.69%"},
      {"smiles": "Cc1cc(C(=O)CSc2nc(N)cc(=O)[nH]2)c(C)n1CCc1ccc(Cl)cc1", "max response": "4.99%"},
      {"smiles": "Nc1c(NCCc2ccccc2)c2ccccc2oc1=O", "max response": "23.7% (active)"},
      {"smiles": "COc1ccc(-n2nc(C(=O)NCC(=O)N3CCN(c4ccccc4OC)CC3)c3ccccc3c2=O)c(OC)c1", "max response": "24.9% (active)"}
    ]}
  ]
}
